Assay results taken from ChEMBL document CHEMBL3988442, “University of Dundee, Small-Polar-MMV Screening Library” (2021).

System: Trypanosoma cruzi
Assay: Trypanosoma cruzi phosphomannomutase and mannose-1-phosphate guanylyltransferase assay
Assay type: functional
Set-up: scale not given: direction of the effect not stated beside the values
Settings: 10 µM

SMILES	Percent Effect [%]
CC(C)c1nc(C2CCCN(C(=O)c3ccnc(N(C)C)c3)C2)no1 (centres undefined)	-3.62
Cc1cnc(CN2CCCC(c3cc(C(N)=O)[nH]n3)C2)cn1 (centres undefined)	-3.01
Cc1cnn(CC2CCCN2C(=O)c2cccnc2N(C)C)c1 (centres undefined)	1.42
CC(NC(=O)NCc1cccc(Cl)c1)(C(=O)O)c1ccco1 (centres undefined)	5.32

Target: T1, Arginase-2, mitochondrial (Homo sapiens) (UniProt P78540)
T1 sequence (whole entry): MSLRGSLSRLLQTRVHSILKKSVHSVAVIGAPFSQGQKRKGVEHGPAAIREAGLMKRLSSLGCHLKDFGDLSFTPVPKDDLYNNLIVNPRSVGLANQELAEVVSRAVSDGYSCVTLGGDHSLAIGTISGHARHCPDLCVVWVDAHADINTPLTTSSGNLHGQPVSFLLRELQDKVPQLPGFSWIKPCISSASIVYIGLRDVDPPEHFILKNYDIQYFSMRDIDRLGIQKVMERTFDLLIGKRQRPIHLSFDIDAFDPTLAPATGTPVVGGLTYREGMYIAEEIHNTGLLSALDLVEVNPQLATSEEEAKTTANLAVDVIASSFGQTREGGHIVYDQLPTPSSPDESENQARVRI
Assay: in vitro enzyme assay to detect the production of urea directly proportional to the activity of Arginase II; note: in the data most compounds retested in dose-response had high values
Assay type: functional
Set-up: scale not given: direction of the effect not stated beside the values
Settings: 30 µM

SMILES	Percent Effect [%]
Fc1ccc(CNCc2nnc3n2CC(C(F)(F)F)CC3)cc1 (centres undefined)	-13.5
OC(CN(Cc1ccccc1)Cc1cscn1)c1cccs1 (centres undefined)	8.11
Cc1cc(C)cc(OCC(O)CN2CCN(c3nccs3)CC2)c1 (centres undefined)	4.87
COc1ccc2c(c1)OCC(CNC(=O)c1cc(C(C)C)on1)C2 (centres undefined)	2.7
Cc1ccc([C@@H]2CN(S(=O)(=O)c3cc(C)ccc3F)C[C@H]2N(C)C)cc1	2.7
CN(Cc1ccco1)[C@@H]1CN(Cc2ccc(F)cc2)[C@@H]2CCCO[C@H]12	2.7
Cc1ccc(CCNC(=O)N2CCC(Cc3cnn(C)c3)C2)cn1 (centres undefined)	7.03
Cc1cccc(-c2nc(CN3CC(n4nc(C)cc4C)C3)no2)c1	5.95
CNC(=O)CCNC(=O)c1cc(Br)c2c(c1)OCCO2	-10.3
O=C(NC1CC1)[C@@H]1CCO[C@@H]2CCN(CCc3ccccc3)C[C@@H]21	10.3
CN1[C@H]2CC[C@@H]1CN(C(=O)CCc1csc(N)n1)CC2	3.78
COc1ccc2c(c1)OCC(CNC(=O)c1cc[nH]c1C)C2 (centres undefined)	8.11
CN(C)C(=O)[C@@H]1CCO[C@@H]2CCN(CCOCc3ccccc3)C[C@H]21	2.7
CN(Cc1ccco1)[C@@H]1CN(CC2CCOCC2)C[C@@H]2CCCO[C@@H]21	7.03
CC(C)CNC(=O)c1cc(Br)c2c(c1)OCCO2	3.78
CCC(C(=O)NCc1ccncc1)N(c1cccc(Cl)c1)S(C)(=O)=O (centres undefined)	-13.5
CN(Cc1ccco1)[C@@H]1CN(CC2CCOCC2)[C@@H]2CCCO[C@H]12	4.87
COc1ccc(C)cc1C(C(=O)O)N1CCN(Cc2ccccn2)CC1 (centres undefined)	4.87

SMILES	Percent Effect [%]
Cc1cccc(OCC(O)CN2CCN(c3nccs3)CC2)c1 (centres undefined)	3.78
CC(C)CN1CCC(NC(=O)c2ccc(F)cc2F)CC1	7.03
O=C(O)C1CCN(C(=O)Cn2ccc3c(Cl)cccc32)CC1	10.3
Cc1nc(NCC2CC2)nc2c1COCC21CCN(S(=O)(=O)C2CC2)C1 (centres undefined)	7.03
CN(C)C(=O)CN1CCC(c2cncc(-c3cccc(Cl)c3)n2)CC1	-0.54
CCC(C(=O)NCc1ccccn1)N(c1cccc(C)c1)S(C)(=O)=O (centres undefined)	9.19
Cc1cc(CN(Cc2ccccc2)CC(O)c2cccs2)on1 (centres undefined)	3.78
CN1CCN(C(=O)Cn2ccc3c(Cl)cccc32)CC1	4.87
CCn1c(NCc2ccccn2)nc2c(C)nn(C)c2c1=O	-5.95
Cc1ccc(C(=O)N(CCC#N)Cc2ccccn2)cc1C	3.78
Cc1nn(CCO)c(C)c1CNC1CCCCc2ccccc21 (centres undefined)	3.78
CNC(=O)[C@H]1C[C@@H]2CN(C(=O)c3occc3C)C[C@@H]2N1S(C)(=O)=O	2.7
CC1=Nc2c(c(=O)[nH]n2C2CCCCC2)C(c2ccc(C(=O)O)cc2)S1 (centres undefined)	5.95
CN(C)C1CCCN(C(=O)CCc2csc(N)n2)CC1 (centres undefined)	1.62
Cc1cccc(NC2CCc3c2[nH]c(=O)n(C2CCCCC2)c3=O)c1C (centres undefined)	-0.54
Cc1cc(F)c(C(C(=O)O)N2CCN(Cc3ccccn3)CC2)cc1Cl (centres undefined)	5.95
CN(Cc1cccnc1)C1CC2(CCN(Cc3cccnc3)CC2)C1	-12.4
